# Screening results (PubChem)
# The list is not random: actives were taken first. Their share in the collection is about 32%.
# PostGolgi yeast: phenotypic screen on post-Golgi transport, primary screen | inhibition, % at 10 µM | AID 739, 2007 | hit rate 0.9% among 98,000 | post-Golgi transport phenotypic cell assay;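 also: yeast cells grown in 1536-well plates; yeast grown about 18 h at 30C before absorbance read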
# CYP2C19 act: human CYP2C19 activators, primary screen, biochemical, luminescence. 96,000 tested, under 10 active. Cytochrome P450 2C19 (Homo sapiens), P33261. AID 1025, 2008. activation factor at 5 µM. recombinant CYP2C19, luciferin-H EGE luminescence; stronger effect = higher value; 0 = fully inhibited enzyme, 1 = untreated enzyme;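 active = activation factor of at least 2 at 5 µM in the primary screen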;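 also: 0 = wells with 2.5 mM tranylcypromine and 1 = vehicle-only wells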
# Target sequence (P33261 whole entry, looked up): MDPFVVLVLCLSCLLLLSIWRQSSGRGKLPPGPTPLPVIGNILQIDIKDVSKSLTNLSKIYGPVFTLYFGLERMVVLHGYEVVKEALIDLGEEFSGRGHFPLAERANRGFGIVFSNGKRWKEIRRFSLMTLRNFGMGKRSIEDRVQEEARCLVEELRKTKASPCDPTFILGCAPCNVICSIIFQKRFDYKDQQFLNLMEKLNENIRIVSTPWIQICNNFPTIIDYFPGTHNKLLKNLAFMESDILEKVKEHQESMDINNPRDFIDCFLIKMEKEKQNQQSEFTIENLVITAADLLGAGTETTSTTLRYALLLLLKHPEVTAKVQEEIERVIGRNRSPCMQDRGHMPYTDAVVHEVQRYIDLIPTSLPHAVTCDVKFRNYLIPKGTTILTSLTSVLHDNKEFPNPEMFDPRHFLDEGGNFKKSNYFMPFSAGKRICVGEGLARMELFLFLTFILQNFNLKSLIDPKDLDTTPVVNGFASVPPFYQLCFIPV
# CYP2C9 inh: blockers of cytochrome P450 2C9 activity – biochemical, luminescence, ADME assay, primary screen; P11712; CYP2C9 Supersomes, luciferin-H conversion; inhibition, % at 5 µM; hit rate 20% among 96,000; AID 777, 2007;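 active = blocking of liver enzyme CYP2C9 beyond about 50% at 5 µM, limit read from the data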
# CYP2C9 activ: human CYP2C9 activators, primary screen, biochemical, luminescence; Cytochrome P450 2C9 (Homo sapiens), P11712; recombinant CYP2C9, luciferin-H conversion; stronger effect = higher value; factor 1 = untreated enzyme, 0 = blocked; activation factor at 5 µM; hit rate 1.4% among 96,000;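 active = activation factor of 2 or more for CYP2C9 at a 5 µM dose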;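 also: 0 = sulfaphenazole-blocked wells and 1 = vehicle-only wells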
# CYP2C19 inhib: blockers of cytochrome P450 2C19 activity – biochemical, luminescence, ADME assay, primary screen | inhibition, % at 5 µM | AID 778, 2007 | P33261 | hit rate 21% among 96,000 | CYP2C19 Supersomes, luciferin-H EGE luminescence, 30 min;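 active = CYP2C19 inhibition above a set limit at 5 µM in the primary screen, cut at about 50% in these data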;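 also: plate controls were negative control wells for no effect and 2.5 mM tranylcypromine positive control for full effect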
# PostGolgi ctrl: growth inhibition of yeast control strain, primary screen, counter-screen for post-Golgi transport modulator project; hit rate 5% among 98,000; AID 738, 2007; inhibition, % at 10 µM; efflux-deficient yeast background strain, growth absorbance A615, 16 h
# An asterisk follows results filed as active; / = not tested or not shown. Rule as the data show it, unless noted: active = inhibition above about 30%; inactive = the rest.
SMILES,PostGolgi yeast,CYP2C19 act,CYP2C9 inh,CYP2C9 activ,CYP2C19 inhib,PostGolgi ctrl
COc1ccc(C(C)=O)cc1COC(=O)c1cnc(C)cn1,5.2,0.8,18.1,0.8,24.4,1.3
CCCn1c(=O)c2ccccc2n2c(SCc3nc4ccccc4s3)nnc12,14.2,0.1,72.5*,0.3,90.5*,8.6
CCCC(=O)Nc1ccc(S(=O)(=O)N2CCCC2)cc1,-3.6,1,15.7,0.8,2.4,0.0
COc1ccc(C2=CC(c3ccc(F)cc3)n3nnnc3N2)cc1 (configuration not stated),-0.3,0.5,92.8*,0.1,51.6*,9.6
CCOC(=O)CSc1nc(N)cc(=O)[nH]1,3.2,1,1.1,1,1.3,15.7
CCC(C)NC(=O)c1ccc(CS(=O)(=O)Cc2ccc(Cl)cc2)o1 (configuration not stated),-4.0,0.3,63.4*,0.4,67.3*,-0.3
O=C(NCc1cccs1)C1CCC(CNS(=O)(=O)c2ccc(Br)s2)CC1 (configuration not stated),-0.2,0.9,12.9,0.9,11.4,3.5
Cc1cccc(OCC(=O)NNC(=O)Nc2cccc(Cl)c2)c1C,-2.6,1,-3.1,1,1.9,-7.9
CCOc1ccc(CCNC(=O)C2CCCN(C(=O)N(C)C)C2)cc1OCC (configuration not stated),0.5,/,/,/,/,21.6
CC(=O)Nc1cccc2c1OCCO2,4.2,1,-0.3,1,0.2,7.6
COc1cc(-c2nc(S(=O)(=O)c3ccc(C)cc3)c(N3CCOCC3)o2)cc(OC)c1OC,11.6,0.7,51.4*,0.5,32.8,4.1
CCS(=O)CCSC(=N)N (configuration not stated),1.4,0.9,-4.5,1,9.1,13.0
CCC(=O)N1CCN=C1SCc1ccccc1Cl,-2.7,0.3,-47.7,1.5,70.4*,-7.7
CCOc1cc(C(=O)NCc2nnc(SCC(=O)OC)n2C)cc(OCC)c1OCC,-4.3,1,37.8,0.6,3.9,2.8
COCc1cc(=O)n2[nH]c(-c3cccc(Br)c3)cc2n1,3.2,0,49.5,0.5,95.1*,-1.4
O=C(O)CCC(=O)c1ccc2c(c1)OCCO2,1.2,1.2,-6.6,1.1,-15.4,0.4
CCn1c(=O)cc(OCC(=O)Nc2cc(C)ccn2)c2ccccc21,-0.6,/,/,/,/,1.8
N#Cc1nc(-c2ccccc2)oc1N1CCCCC1,11.2,0.9,19.2,0.8,13.8,6.8
CCOC(Cn1c(CCCO)nc2ccccc21)OCC,-3.3,0.9,-9.4,1.1,9.3,-6.9
CN(C)c1ccc(C2OC(=O)C3(CCCC3)C(=O)C2(C)C)cc1 (configuration not stated),-0.2,0.8,-8.0,1.1,15.6,-1.8
CCOC(=O)c1ccc(NC(=O)CC2SC(=NC)N(C)C2=O)cc1 (configuration not stated),4.6,0.7,14.7,0.9,26.9,2.3
CCc1ccccc1NC(=O)CC1S/C(=N\c2nccs2)N(CC)C1=O (configuration not stated),-1.6,0,97.2*,0,96.1*,4.6
CSc1nsc(SCC(=O)NC2CCCCC2)n1,7.6,0,1.4,1,95.9*,6.5
COc1ccc(F)cc1S(=O)(=O)N1CC(C)CC(C)C1 (configuration not stated),9.6,0.4,22.6,0.8,64.9*,9.7
COc1ccc(NC(=O)Nc2cc(C)ccc2OC(F)F)c(OC)c1,16.9,0.7,30.1,0.7,33.0,19.3
SMILES,PostGolgi yeast,CYP2C19 act,CYP2C9 inh,CYP2C9 activ,CYP2C19 inhib,PostGolgi ctrl
CCOc1ccc(S(=O)(=O)N(CC(=O)N2CCc3ccccc32)Cc2ccco2)cc1,-5.2,0.1,52.5*,0.5,92.2*,20.9
O=C(NCCN1CCN(c2ccccc2F)CC1)C1CCCN(S(=O)(=O)c2cnc[nH]2)C1 (configuration not stated),-14.3,1,7.3,0.9,-4.8,2.8
Cc1ccc(C(c2nnnn2Cc2cccs2)N2CCN(Cc3ccc4c(c3)OCO4)CC2)cc1 (configuration not stated),10.2,0.4,39.8,0.6,61.5*,25.2
COc1ccc(OC)c(C(O)c2coc3ccc(O)c(CN4CCOCC4)c23)c1 (configuration not stated),-3.2,0.4,53.5*,0.5,58.5*,0.6
CCN(CC)S(=O)(=O)c1cccc(S(=O)(=O)c2cccc(S(=O)(=O)N(CC)CC)c2)c1,/,0.1,70.5*,0.3,91.3*,/
CCn1cnc2cc(NCc3ccncc3)ccc21,3.0,0.5,62.5*,0.4,48.9,26.4
COc1ccc(-c2cc(C(=O)N3CCN(c4ccccc4)CC3)c3ccccc3n2)cc1OC,-0.5,0.1,92.7*,0.1,88.7*,15.6
Nc1nc(SCC(=O)NCCCN2CCOCC2)nc2sc3c(c12)CCC3,-2.9,1,-6.9,1.1,4.8,-0.1
CCOc1ccccc1C1CC(=O)Nc2c1c(=O)n(C)c(=O)n2C (configuration not stated),10.1,0.6,45.6,0.5,44.9,5.8
COc1ccccc1CN1CCN(C(CC(C)C)c2nnnn2Cc2cccs2)CC1 (configuration not stated),-3.0,0.1,58.2*,0.4,92.3*,17.5
Cc1ccc(C(=O)Nc2ccc3c(c2)ncn3C)cc1,0.0,1.1,9.1,0.9,-7.6,5.4
Fc1ccc(-n2nnnc2-c2cnc(-c3cccs3)nc2C(F)(F)F)cc1,1.1,0.7,86.4*,0.1,34.4,45.5*
CCOC(=O)c1sc(NC(=O)CSc2nnc(Cc3ccccc3)o2)c(C#N)c1C,15.7,0.7,90.4*,0.1,28.5,8.5
Cc1nc2ncnn2c(C)c1Cc1ccc(Cl)cc1,-4.4,0,73.2*,0.3,95.3*,5.7
Cn1nc(C(F)(F)F)c(C(=O)Nc2ccc(F)cc2F)c1Sc1ccc(Cl)cc1,13.8,0.4,24.3,0.8,61.2*,-5.0
Cc1c(C(=O)N/N=C/c2ccccc2)sc(=S)n1C,7.3,1,12.0,0.9,-2.5,38.2*
O=C1N(c2ccc(Cl)c(Cl)c2)CN(Cc2ccccc2)CN1n1cnnc1,12.1,1.1,-16.5,1.2,-8.3,-8.0
COc1ccc(C(=O)NC2CCN(C(=S)Nc3cccc(C)c3C)CC2)cc1,-10.1,1.1,-13.2,1.1,-8.4,1.4
